Compound activity deposited in PubChem BioAssay by Columbia University Molecular Screening Center.
IL1B NFkB inh = inhibitors of IL-1B driven NFkB p65 nuclear import, primary screen, imaging, HUVEC, IL-1B stimulus, high-content imaging; 0.43% of 94,000 active; AID 796, 2007; HUVEC IL-1B NFkB p65 nuclear translocation imaging; inhibition, % at 2 µM;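 active = inhibition above about 30% together with a positive call from visual inspection of the well image, limit read from the data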;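 also: nuclear over cytoplasmic p65 intensity ratio measured by imaging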
LYP act = LYP phosphatase activators, primary screen, biochemical, DiFMUP fluorescence, 2 µM | AID 697, 2007 | activation, % at 2 µM | 0.11% of 96,000 active | recombinant LYP; 0 = plate median, 100 = signal doubled | Tyrosine-protein phosphatase non-receptor type 22 (Homo sapiens), Q9Y2R2;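 active = activation at 2 µM above a set limit, the mean plus 5 SD, cut at about 37% in these data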
IL1B cytotox = cytotoxicity in IL-1B stimulated HUVEC, primary screen, cytotoxicity control for IL-1B NFkB translocation project, imaging, Hoechst nuclear count, IL-1B stimulus | HUVEC cell count loss | cell count reduction, % at 2 µM | 0.41% of 94,000 active | AID 845, 2007;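 active = cell count reduction more than 3 SD above the screen-wide mean, cut at about 70% in these data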
NFkB transloc pot = enhancers of NFkB p65 translocation in HUVEC – imaging, IL-1B stimulus, high-content imaging, primary screen | activation, % at 2 µM | HUVEC IL-1B NFkB p65 nuclear translocation imaging | 0.3% of 94,000 active;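 active = activation above 40%, about the mean plus 3 SD, also judged a hit on visual image review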;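 also: percent activation is computed from the nuclear over cytoplasmic p65 intensity ratio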
PTPN22 inh 2 = PTPN22 phosphatase inhibitors, primary screen, biochemical, DiFMUP fluorescence, 2 µM | recombinant LYP catalytic domain | inhibition, % at 2 µM | 0.21% of 96,000 active;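 active = inhibition at 2 µM at or above a set limit, the screen mean plus 3 SD, cut at about 24% in these data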
Large screens that a line does not name were inactive. In the library only some 1.3% were active in any assay of this set; here they are far more common.

CCOC(=O)NC(NC(=O)OCC)C(=O)c1ccc(F)cc1	none
O=C(Nc1nnc(C2CCCC2)s1)C1CCC1	NFkB transloc pot 40
CCOC(=O)Cc1csc(NC(=S)NC(=O)c2ccc(Cl)cc2)n1	PTPN22 inh 2 26
CN(C)c1ccc(C(=O)OCC(=O)NCC2CCCO2)cc1 (stereo unspecified)	none
Cc1ccc(CNC(=O)C2CC(=O)N(c3ccc(OCC(=O)N4CCCC4)cc3)C2)cc1 (stereo unspecified)	none
Cc1c(C)n(C)c2ccc(C(=O)Nc3cccc4ccccc34)cc12	none
O=C(NCc1ccco1)C(c1ccccc1)N(C(=O)Cc1cccs1)c1ccccc1F (stereo unspecified)	none
COc1cccc(OC)c1C(=O)Nc1cccc(C(C)=O)c1	none
CCN(CC)S(=O)(=O)c1cccc(C(=O)OCC(=O)Nc2ccccc2OC(F)F)c1	IL1B NFkB inh 43
O=C1CCC(=O)N1CCc1c[nH]c2ccccc12	none
N#Cc1ccc(OCC(=O)NCCc2ccccn2)cc1	none
CCc1ccc(C(=O)Cn2ncc(Cl)c(Cl)c2=O)cc1	IL1B NFkB inh 56
C=CCNc1ncnc2c1ncn2C1OC(CO)C(O)C1O (stereo unspecified)	none
Cn1c(SCc2ccc(Cl)cc2Cl)nc(C(F)(F)F)cc1=O	NFkB transloc pot 44
O=C1N(CCCCN2C(=O)C3(OCCO3)c3ccccc32)c2ccccc2C12OCCO2	none
O=C(OCC1OC(n2cnc3c(N(C(=O)c4ccccc4)C(=O)c4ccccc4)ncnc32)C(O)C1F)c1ccccc1 (stereo unspecified)	PTPN22 inh 2 60
Nc1ncnc2nc(SCc3ccc(Cl)cc3Cl)[nH]c12	none
COc1ccc(/C=N/NC(=O)CCc2c(C)n[nH]c2C)cc1O	NFkB transloc pot 55
O=C(Nc1ccc2snnc2c1)Nc1cccc2ccccc12	IL1B cytotox 87
COC(=O)CN(c1cccc(F)c1)S(C)(=O)=O	NFkB transloc pot 71
CC(=O)c1cccc(NC(=O)NCc2ccccn2)c1	none
CCn1c(SCC(=O)Nc2cc3oc4ccccc4c3cc2OC)nnc1-c1cccs1	NFkB transloc pot 41
Cc1cc(NS(=O)(=O)c2ccc(NC(=O)COc3ccc(Cl)cc3)cc2)no1	IL1B NFkB inh 99, IL1B cytotox 88
CC(=O)NC1CC2CCCC(C1)N2C(=O)Nc1ccccc1 (stereo unspecified)	PTPN22 inh 2 60
CCN(CC(=O)Nc1cc(C)nn1-c1nc(C)cc(C)n1)Cc1ccccc1	none
CCC(=O)NC(O)C(=O)c1ccc(C)cc1 (stereo unspecified)	IL1B NFkB inh 32
O=C(O)Cn1cc(C(=O)C2CC2)c2ccccc21	IL1B cytotox 82
CC(C)CC(=O)CN1C(=O)C2(OCCO2)c2ccccc21	IL1B cytotox 77
COc1cc2[nH]c(=O)n(CCC(=O)N3CCN(c4cc(Cl)ccc4C)CC3)c(=O)c2cc1OC	IL1B cytotox 83
CN(CC(=O)O)S(=O)(=O)c1ccc(F)cc1	none
O=C(Cn1c(NCCCO)nc2ccccc21)c1cccs1	none
Nc1ncnc2nc(Sc3ccc(Cl)cc3)[nH]c12	IL1B NFkB inh 34
CC(=O)c1cccc(NC(=O)NCc2cccs2)c1	NFkB transloc pot 46
O=c1ccc(Cc2ccccn2)n[nH]1	none
Cc1ccc2c(C(=O)CN3CCCCC3CCO)c(C)[nH]c2c1 (stereo unspecified)	none
C1=C(CCNCC2CCCCC2)CCCC1	none
CCOC(=O)CNC(=O)CSc1nnc(SCC(=O)NCC(=O)OCC)s1	NFkB transloc pot 54
Cc1cccc(N(CC(=O)N/N=C/c2cc([N+](=O)[O-])ccc2Cl)S(C)(=O)=O)c1C	none
